Compound activity from PubChem.
Only some compounds are listed: those with a hit (about 3.5% of all), similar ones and a draw of the others.
TWEAK-Fn14 inh – inhibitors of TWEAK-Fn14 signaling, primary screen, luciferase reporter cells, uHTS | AID 1159606, 2016 | TWEAK-stimulated Fn14 reporter cells, luciferase luminescence, 8 h | 2% of 360,000 active | inhibition, % at 10 µM; in the data active means inhibition above about 50%
TROY NFkB inh – inhibitors of TROY-driven NF-kB signaling, primary screen, Q293 LMP1-TROYcd cells, NF-kB luciferase, uHTS; Q293 LMP1-TROYcd NF-kB luciferase reporter, 4 h; inhibition, % at 10 µM; 0.98% of 360,000 active; AID 1347056, 2019;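 active means compounds whose plate-normalised and pattern-corrected inhibition of the luciferase reporter signal at the single screening dose is 50% or more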
PPC-1+TRAIL kill – compounds killing PPC-1 cancer cells with TRAIL present, primary screen, TRAIL potentiator project, ATPLite luminescence, uHTS; PPC-1 cells + TRAIL, ATPLite viability luminescence; cell killing (% activity), % at 4 µM or 5 µM; 0.41% of 220,000 active;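 active means cell killing above 50% in the first pass at 4 µM, then a duplicate retest at 5 µM averaging 50% or more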;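 further: plate controls were cells with TRAIL plus DMSO for no effect and medium-only wells lacking cells for full effect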
HSP90 refold inh – HSP90 inhibitors, primary screen, cell lysate, luminescence; 0.91% of 290,000 active; Rabbit reticulocyte lysate, luciferase refolding luminescence, 3 h; inhibition, % at 5.6 µM; Heat shock protein HSP 90 (rabbit reticulocyte lysate; luciferase refolding);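 active means inhibition above the screen-wide mean plus 3 SD, computed separately per campaign, cut at about 16% in these data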;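 further: 0% = DMSO wells and 100% = 60 µM geldanamycin wells; inhibitors lower the luminescence because luciferase stays unfolded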
Platelet DG rel – inhibitors of platelet dense granule secretion, primary screen, cell-based, MLPCN, human platelets; human platelet-rich plasma, SFLLRN dense granule ATP release, luminescence; inhibition, %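 (compounds screened at 7.5 µM in platelet-rich plasma)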; 0.22% of 300,000 active; AID 1663, 2009;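 active means mean replicate score, as percent of positive control, at or above 50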
TRAIL sens C8 – viability loss with TRAIL in NB7+C8 cells, primary screen, TRAIL sensitizer project, cell-based, ATPlite luminescence | inhibition (viability loss, TRAIL sensitization), % at 10 µM | 1% of 360,000 active;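 active means compounds causing at least 50% loss of cell viability in the single-dose screen, relative to plate controls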
An asterisk follows results filed as active; . = not tested or not shown.

SMILES	TWEAK-Fn14 inh	TROY NFkB inh	PPC-1+TRAIL kill	HSP90 refold inh	Platelet DG rel	TRAIL sens C8
COc1ccc(N(C(=O)c2cccnc2)S(=O)(=O)c2ccc3c4c(cccc24)C(=O)N3C)cc1	64*	47	15	0	12	0
COc1cccc2c1C(CO)N1C(C#N)C3CC(C(=O)O)C(C1C2)N3C (stereo not given)	102*	51*	43	-7	.	59*
O=C(OCc1nnc(-c2ccccc2)o1)c1ccc2ccccc2n1	79*	.	15	-2	-7	-6
CC(=O)OCn1ncc(N2CCOCC2)c(Br)c1=O	0	-5	.	4	-6	9
Cn1nnnc1Sc1ncnc2scc(-c3cccc(C(F)(F)F)c3)c12	90*	58*	.	.	.	26
COc1ccc(-n2c(C)c(C(C)=O)c(C(C)=O)c2C)cc1OC	-11	-20	11	2	53*	-17
COC(=O)c1ccc(NC(=O)C(=O)N2CCCC2)cc1	6	-21	-4	16*	9	25
CCc1ccc(NC(=O)CSc2nc(C)cs2)cc1	-29	-53	.	.	.	-4
O=S(=O)(NCCc1cn2ccccc2n1)c1ccc2c(c1)CCCC2	10	1	-2	-3	57*	1
COCCNC(=O)/C(C#N)=C/c1ccc(O)cc1	-28	-19	-1	-3	86*	-9
Cn1nnnc1Sc1ncnc2scc(-c3cc4ccccc4o3)c12	103*	76*	.	.	.	38
Cc1cccc(NC(=O)c2cccnc2)c1	-1	-31	10	2	0	-3
O=C(NCc1cc(C(F)(F)F)ccc1Cl)c1cccc2c1C(=O)c1ccc(N3CCC(N4CCCCC4)CC3)cc1S2(=O)=O	-93	-7	.	.	.	96*
COC(=O)[C@]1(C)N[C@H](CN(C)C(=O)Nc2ccccc2)[C@@H]2C(=O)N(C)C(=O)[C@@H]21	-2	-19	.	.	.	-7
CC1(c2ccc(Cl)cc2Cl)NC(=O)N(CC(=O)NCCC2=CCCCC2)C1=O (stereo not given)	9	-10	.	.	.	-4
CC1=CN2C(c3cccc([N+](=O)[O-])c3)=NON(c3ccc(C)cn3)C2C=C1 (stereo not given)	-33	60*	.	.	.	-7
COc1ccc(CCNC(=O)c2ccc3c(c2)SC2=NS(=O)(=O)CCN23)cc1	-6	-5	24	1	77*	-10
O=c1oc2ccccc2cc1-c1ccc(O)cc1	-70	-98	11	-7	0	-1
COc1ccc(C2=NN(C(=O)COc3ncnc4ccccc34)C(c3ccco3)C2)cc1 (stereo not given)	-65	7	0	-3	-1	13
Cc1nc(-c2ccc(F)cc2)c(CC(=O)N2CCN(S(=O)(=O)c3cccc(Cl)c3)CC2)s1	-8	6	.	.	-6	18
Cn1cc(S(=O)(=O)N2CCc3ccccc32)cc1C(=O)Nc1ccc(Cl)cc1	-3	24	.	0	62*	26
N#Cc1cccc(NC(=O)COC(=O)c2ccc[n+]([O-])c2)c1	11	17	.	.	.	-11
COc1ccccc1C=NNC(=O)NN=Cc1ccccc1OC	3	-12	.	.	.	65*
O=C(CSc1nnc(NC(=O)c2ccccc2)s1)NCc1ccco1	21	-12	.	2	4	61*
CCC/C(C#Cc1ccsc1)=C1/c2ccccc2C(=O)N1c1ccccc1	40	-64	.	.	.	-9
CCN(CC)c1nc(Nc2ccccc2)nc(Oc2ccc(C(=O)OC)cc2)n1	27	22	15	5	6	15
CCN(Cc1cnn(C)c1)Cc1nc(C(c2ccccc2)c2ccccc2)no1	8	5	0	0	-25	12
O=C(c1ccc(Cl)cc1)C(CN1CCCC1)c1ccccc1 (stereo not given)	58*	-15	.	-3	-3	36
COc1ccc(C(=O)O/N=C(\N)Cc2ccc(Cl)c(Cl)c2)cc1OC	92*	-3	0	6	3	25
